For some assays here: Measured potencies and affinities stand elsewhere.
Legend:
Set-up in all cases: scale not given: direction of the effect not stated beside the values
[1] = molecular target: Protein translocase subunit SecA (Escherichia coli (strain K12)) (UniProt P10408); assay: Assay to Identify E. coli SecA ATPase Inhibitors; type: functional; settings: 30 µM
[2] = molecular target: T1, Ubiquitin-activating enzyme e1, putative (Leishmania donovani (strain BPK282A1)) (UniProt E9BSI1); assay: Leishmania donovani Ubiquitin Activating Enzyme (LdE1); type: functional; settings: 30 µM
T1 sequence (whole entry): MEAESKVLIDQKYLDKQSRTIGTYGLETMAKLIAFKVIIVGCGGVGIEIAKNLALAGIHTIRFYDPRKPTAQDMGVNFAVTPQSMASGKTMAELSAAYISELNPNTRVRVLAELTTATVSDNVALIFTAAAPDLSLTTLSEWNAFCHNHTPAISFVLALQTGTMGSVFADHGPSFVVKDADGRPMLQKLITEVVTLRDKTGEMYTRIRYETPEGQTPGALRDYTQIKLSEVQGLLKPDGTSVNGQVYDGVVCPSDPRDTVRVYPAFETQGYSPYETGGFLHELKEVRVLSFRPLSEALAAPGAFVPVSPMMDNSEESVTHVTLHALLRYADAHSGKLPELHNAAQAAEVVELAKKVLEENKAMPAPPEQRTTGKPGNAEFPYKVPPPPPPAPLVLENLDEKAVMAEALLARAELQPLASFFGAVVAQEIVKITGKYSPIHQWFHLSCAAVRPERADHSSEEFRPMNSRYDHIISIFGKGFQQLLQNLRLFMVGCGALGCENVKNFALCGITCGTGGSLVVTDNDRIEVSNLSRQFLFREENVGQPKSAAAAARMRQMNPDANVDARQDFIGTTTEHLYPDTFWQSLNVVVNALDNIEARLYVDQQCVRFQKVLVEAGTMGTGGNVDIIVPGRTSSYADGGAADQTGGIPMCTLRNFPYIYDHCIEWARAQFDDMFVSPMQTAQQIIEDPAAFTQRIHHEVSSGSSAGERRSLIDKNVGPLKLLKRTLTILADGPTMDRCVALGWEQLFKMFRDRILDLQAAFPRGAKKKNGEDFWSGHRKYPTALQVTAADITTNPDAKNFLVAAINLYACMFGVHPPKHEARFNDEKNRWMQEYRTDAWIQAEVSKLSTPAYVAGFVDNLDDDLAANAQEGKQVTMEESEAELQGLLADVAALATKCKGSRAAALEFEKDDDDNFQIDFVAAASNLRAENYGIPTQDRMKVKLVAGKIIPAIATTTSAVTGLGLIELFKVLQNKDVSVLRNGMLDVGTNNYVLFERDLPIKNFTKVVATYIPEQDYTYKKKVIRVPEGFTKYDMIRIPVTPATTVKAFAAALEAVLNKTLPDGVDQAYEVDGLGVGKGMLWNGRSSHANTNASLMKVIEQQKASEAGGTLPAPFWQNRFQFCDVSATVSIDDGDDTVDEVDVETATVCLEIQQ

[3] = molecular target: Sialic acid-binding Ig-like lectin 9 (Homo sapiens) (UniProt Q9Y336); assay: Hs-Siglec9 ALPHAscreen SOP 20170721; settings: 10 µM
[4] = system: Trypanosoma cruzi; assay: Trypanosoma cruzi phosphomannomutase and mannose-1-phosphate guanylyltransferase assay; type: functional; settings: 10 µM
[5] = molecular target: T2, Arginase-2, mitochondrial (Homo sapiens) (UniProt P78540); assay: in vitro enzyme assay to detect the production of urea directly proportional to the activity of Arginase II; type: functional; settings: 33.3 µM; note: in the data most compounds retested in dose-response had high values
T2 sequence (whole entry): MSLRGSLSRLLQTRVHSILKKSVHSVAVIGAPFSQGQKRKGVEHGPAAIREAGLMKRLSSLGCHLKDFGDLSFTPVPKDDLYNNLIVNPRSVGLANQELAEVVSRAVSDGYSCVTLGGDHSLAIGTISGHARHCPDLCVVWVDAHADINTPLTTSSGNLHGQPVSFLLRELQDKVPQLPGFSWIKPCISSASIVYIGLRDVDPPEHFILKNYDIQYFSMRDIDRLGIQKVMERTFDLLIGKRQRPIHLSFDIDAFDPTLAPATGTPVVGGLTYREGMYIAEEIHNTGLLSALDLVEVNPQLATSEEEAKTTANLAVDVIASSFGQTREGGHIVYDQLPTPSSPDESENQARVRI

[6] = molecular target: T3, Proteasome subunit beta (Trypanosoma cruzi) (UniProt O96673); assay: Trypanosoma cruzi proteasome chymotrypsin-like activity (TcProtChymo) assay.; note: in the data most compounds retested in dose-response had high values; type: functional; settings: 9.37 µM
T3 sequence (whole entry): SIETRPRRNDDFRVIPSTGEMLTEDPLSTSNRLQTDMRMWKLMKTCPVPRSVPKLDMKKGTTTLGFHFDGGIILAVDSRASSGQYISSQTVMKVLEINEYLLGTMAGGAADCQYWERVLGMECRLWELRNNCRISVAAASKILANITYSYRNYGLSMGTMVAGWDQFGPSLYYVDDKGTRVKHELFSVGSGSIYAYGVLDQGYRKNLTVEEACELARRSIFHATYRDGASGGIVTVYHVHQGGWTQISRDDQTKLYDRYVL

[7] = species: Homo sapiens; assay: To identify inhibition of the IFN signalling (Jak-Stat) pathway via expression of an eGFP reporter gene under the control of an IFN-stimulated response element (ISRE) containing MxA promoter.; type: functional; settings: 30 µM
[8] = molecular target: T4, Tyrosyl-tRNA synthetase, putative (Trypanosoma cruzi (strain CL Brener)) (UniProt Q4DSP6); assay: Trypanosoma cruzi tyrosyl tRNA synthetase (TcYRS) _High Tyrosine SOP; type: functional; settings: 30 µM; note: in the data most compounds retested in dose-response had high values
T4 sequence (whole entry): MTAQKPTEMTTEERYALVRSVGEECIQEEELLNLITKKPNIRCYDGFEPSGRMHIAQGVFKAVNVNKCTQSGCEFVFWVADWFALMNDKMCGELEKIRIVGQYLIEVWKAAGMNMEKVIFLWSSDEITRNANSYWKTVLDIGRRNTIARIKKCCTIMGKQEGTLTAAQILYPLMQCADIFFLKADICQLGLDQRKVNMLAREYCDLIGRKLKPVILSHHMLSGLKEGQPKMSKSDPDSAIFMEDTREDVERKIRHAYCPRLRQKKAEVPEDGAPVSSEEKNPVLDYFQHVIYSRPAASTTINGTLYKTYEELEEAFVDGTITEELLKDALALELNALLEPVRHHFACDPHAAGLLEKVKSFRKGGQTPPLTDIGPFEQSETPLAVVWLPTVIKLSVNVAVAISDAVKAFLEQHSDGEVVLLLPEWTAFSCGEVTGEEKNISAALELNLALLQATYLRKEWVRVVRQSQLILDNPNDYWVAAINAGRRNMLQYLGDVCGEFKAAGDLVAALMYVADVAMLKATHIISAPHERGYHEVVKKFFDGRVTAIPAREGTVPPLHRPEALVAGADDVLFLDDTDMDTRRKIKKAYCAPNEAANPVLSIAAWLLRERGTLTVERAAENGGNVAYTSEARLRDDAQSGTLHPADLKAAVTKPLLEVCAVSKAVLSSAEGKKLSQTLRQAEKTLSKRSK

[9] = molecular target: T4, Tyrosyl-tRNA synthetase, putative (Trypanosoma cruzi (strain CL Brener)); assay: Trypanosoma cruzi tyrosyl tRNA synthetase (TcYRS) SOP; type: functional; settings: 30 µM
[10] = molecular target: Chromo domain-containing protein 1 (Saccharomyces cerevisiae (strain ATCC 204508 / S288c) (Baker's yeast)) (UniProt P32657); assay: ScCHD-1 Enzyme Inhibition Assay; type: functional; settings: 30 µM; note: in the data most compounds retested in dose-response had high values
Sequence of Chromo domain-containing protein 1 (Saccharomyces cerevisiae (strain ATCC 204508 / S288c) (Baker's yeast)) (P32657 whole entry, the tested form may be a part): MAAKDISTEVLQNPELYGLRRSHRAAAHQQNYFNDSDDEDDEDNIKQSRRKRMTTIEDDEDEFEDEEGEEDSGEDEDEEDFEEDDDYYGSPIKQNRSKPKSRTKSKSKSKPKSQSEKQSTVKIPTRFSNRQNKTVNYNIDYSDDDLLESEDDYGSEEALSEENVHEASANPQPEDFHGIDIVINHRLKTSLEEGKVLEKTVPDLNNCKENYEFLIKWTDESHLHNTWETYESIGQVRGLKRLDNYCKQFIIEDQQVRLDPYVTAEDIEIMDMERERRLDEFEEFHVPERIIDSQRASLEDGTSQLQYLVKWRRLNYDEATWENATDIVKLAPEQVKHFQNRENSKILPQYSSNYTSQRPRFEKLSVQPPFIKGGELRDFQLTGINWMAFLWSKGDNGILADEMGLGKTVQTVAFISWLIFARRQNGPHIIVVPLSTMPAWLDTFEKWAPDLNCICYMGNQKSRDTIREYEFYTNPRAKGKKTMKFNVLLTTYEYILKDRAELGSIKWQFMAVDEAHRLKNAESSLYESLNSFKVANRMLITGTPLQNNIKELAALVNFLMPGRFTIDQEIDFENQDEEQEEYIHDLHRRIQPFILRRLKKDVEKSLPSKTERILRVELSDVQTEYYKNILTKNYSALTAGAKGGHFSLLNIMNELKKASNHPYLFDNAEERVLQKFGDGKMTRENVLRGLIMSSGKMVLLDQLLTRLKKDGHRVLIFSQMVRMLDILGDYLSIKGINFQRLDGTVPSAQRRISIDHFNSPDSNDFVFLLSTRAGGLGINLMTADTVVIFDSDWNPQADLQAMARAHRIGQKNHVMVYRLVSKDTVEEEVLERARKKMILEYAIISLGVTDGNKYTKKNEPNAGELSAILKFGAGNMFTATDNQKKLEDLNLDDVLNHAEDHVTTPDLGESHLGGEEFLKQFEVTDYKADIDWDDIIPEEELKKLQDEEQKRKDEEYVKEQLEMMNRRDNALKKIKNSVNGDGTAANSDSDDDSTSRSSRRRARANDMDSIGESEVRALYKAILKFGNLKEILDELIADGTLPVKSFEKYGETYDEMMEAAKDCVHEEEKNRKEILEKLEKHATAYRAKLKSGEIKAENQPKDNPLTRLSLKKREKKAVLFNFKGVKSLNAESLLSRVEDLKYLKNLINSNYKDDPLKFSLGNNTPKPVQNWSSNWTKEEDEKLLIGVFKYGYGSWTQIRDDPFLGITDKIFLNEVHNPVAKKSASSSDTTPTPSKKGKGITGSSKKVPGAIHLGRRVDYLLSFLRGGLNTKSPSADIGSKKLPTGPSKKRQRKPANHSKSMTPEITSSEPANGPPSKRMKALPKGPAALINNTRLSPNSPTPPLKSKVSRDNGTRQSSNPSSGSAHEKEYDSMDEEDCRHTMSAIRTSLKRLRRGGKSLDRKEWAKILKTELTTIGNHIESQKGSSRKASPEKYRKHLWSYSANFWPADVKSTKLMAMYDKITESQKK

Sequence of Sialic acid-binding Ig-like lectin 9 (Homo sapiens) (Q9Y336 whole entry): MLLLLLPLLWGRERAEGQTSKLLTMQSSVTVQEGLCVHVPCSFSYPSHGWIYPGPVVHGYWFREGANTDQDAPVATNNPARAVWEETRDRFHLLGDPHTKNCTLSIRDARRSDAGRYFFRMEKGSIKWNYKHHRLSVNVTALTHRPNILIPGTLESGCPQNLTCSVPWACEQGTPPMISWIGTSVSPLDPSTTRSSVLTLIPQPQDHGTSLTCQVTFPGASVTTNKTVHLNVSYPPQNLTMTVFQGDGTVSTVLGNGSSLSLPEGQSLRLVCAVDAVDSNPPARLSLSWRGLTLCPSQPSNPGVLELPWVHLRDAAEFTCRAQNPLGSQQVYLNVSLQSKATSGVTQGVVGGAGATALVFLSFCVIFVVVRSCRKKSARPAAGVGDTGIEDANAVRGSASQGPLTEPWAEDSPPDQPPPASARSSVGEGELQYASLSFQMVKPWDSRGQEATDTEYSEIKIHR
Sequence of Protein translocase subunit SecA (Escherichia coli (strain K12)) (P10408 whole entry): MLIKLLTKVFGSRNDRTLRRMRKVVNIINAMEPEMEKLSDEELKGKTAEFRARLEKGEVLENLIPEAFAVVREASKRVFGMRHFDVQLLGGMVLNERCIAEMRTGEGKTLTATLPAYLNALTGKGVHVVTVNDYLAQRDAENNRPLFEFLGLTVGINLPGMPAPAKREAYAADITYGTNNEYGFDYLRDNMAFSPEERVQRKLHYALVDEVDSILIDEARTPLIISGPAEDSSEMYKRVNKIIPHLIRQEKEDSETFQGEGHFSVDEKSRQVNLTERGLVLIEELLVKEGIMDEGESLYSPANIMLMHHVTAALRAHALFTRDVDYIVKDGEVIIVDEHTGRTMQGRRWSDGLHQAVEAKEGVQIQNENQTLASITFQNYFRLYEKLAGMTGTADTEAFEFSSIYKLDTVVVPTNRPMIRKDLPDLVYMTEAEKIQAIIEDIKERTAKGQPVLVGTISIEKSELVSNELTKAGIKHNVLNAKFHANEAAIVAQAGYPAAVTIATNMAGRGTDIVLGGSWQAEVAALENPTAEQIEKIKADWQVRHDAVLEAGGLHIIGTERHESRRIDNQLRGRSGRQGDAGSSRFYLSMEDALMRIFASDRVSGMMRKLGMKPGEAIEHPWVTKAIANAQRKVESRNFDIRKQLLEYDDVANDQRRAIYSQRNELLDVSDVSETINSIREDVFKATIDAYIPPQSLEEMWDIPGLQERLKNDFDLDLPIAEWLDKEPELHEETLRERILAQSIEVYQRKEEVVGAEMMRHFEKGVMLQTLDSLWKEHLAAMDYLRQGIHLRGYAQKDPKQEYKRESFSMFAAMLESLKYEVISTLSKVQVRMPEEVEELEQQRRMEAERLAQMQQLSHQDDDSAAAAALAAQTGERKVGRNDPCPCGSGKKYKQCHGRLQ

Row | Compound | Percent Effect [1] [%] | Percent Effect [2] [%] | Percent Effect [3] [%] | Percent Effect [4] [%] | Percent Effect [5] [%] | Percent Effect [6] [%] | Percent Effect [7] [%] | Percent Effect [8] [%] | Percent Effect [9] [%] | Percent Effect [10] [%]
1 | CC(C)c1nc(C2CCCN(Cc3nnc(C4CC4)o3)C2)no1 (stereo not given) | 3.18 | -2.67 | 5.21 | 0 | 4.88 | 0.933 | 4.85 | -1.58 | -2.56 | -1.26
2 | Cc1nccn1Cc1nnc(C2CCCN(Cc3cccnc3)C2)n1C (stereo not given) | -4.77 | 16.2 | 4.69 | 5.53 | -6.64 | 12.3 | 5.04 | 9.04 | 14.6 | -2.63
3 | CC(C)CN1CCN(C(=O)NCc2cccnc2-n2cccn2)CC1 | -3.93 | 16 | -3.1 | -6.02 | -2.22 | 10.4 | 2.63 | 5.79 | 7.69 | -11.7
4 | Cc1cncc(C(=O)N2Cc3ccccc3C3(CCN(C)CC3)C2)c1 | 0.817 | 1.3 | -5.76 | -4.38 | 4.05 | 3.09 | -17 | -2.63 | -15.4 | -3.41
5 | O=C1NCC2(CCCN(Cc3ccc(Cl)s3)C2)Oc2ccccc21 (stereo not given) | -1.75 | 20 | 4.75 | 1.18 | -1.33 | 10.3 | 12.7 | 4.23 | 20 | -28.8
6 | COc1ccccc1-c1noc(CN2CCCC2Cn2cccn2)n1 (stereo not given) | -4.25 | -13.3 | 1.74 | 3.01 | -0.444 | 14.3 | 1.34 | 1.58 | 0 | -7.06
7 | CCC1=N[C@@]2(CC[C@@H]3CN(C(=O)NCc4ccccc4)C[C@@H]32)C(=O)N1C | -5.59 | -6.49 | -0.715 | -3.02 | -2.02 | 5.21 | 6.81 | 1.58 | -10.3 | 0.585
8 | O=C(Nc1cccnc1)[C@H]1C[C@H]2OCC[C@H]2N(C(=O)c2ccsc2)C1 | -4.32 | 11.7 | 13 | 4.58 | 17 | 10.5 | -7.28 | 4.74 | 12.8 | 18.5
9 | CCN1CCC2(CCC(=O)N2Cc2cccc(C)n2)CC1 | -2.48 | 9.09 | -0.0986 | -0.188 | 0.457 | 2.49 | -13.7 | 7.73 | 15 | -11.3
10 | Nc1cc(CCC2CN(Cc3ccc(C(=O)O)cc3)CCO2)ccn1 (stereo not given) | -3.81 | 9.33 | -7.05 | -5.72 | -1.77 | 13 | 12.6 | -1.06 | 2.5 | -22
11 | CC(C)c1nn(C)c(N2CCOCC2)c1CNCCS(C)(=O)=O | -1.81 | 0 | 0.36 | 1.22 | 4.92 | -0.427 | -17 | 0.478 | 1.21 | 1.65
